According to PubChem BioAssay:

Test: probe aLefty1 binding on compound microarray – biochemical, small-molecule microarray, 635/667 nm fluorescence, primary screen (AID 1153);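 further: score merges spot fluorescence with signal-to-noise ratio from the scanned slide images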
Conditions: higher = more signal
`C=COC[C@H]1CN2[C@@H](CC[C@@H](C)[C@@H]2c2ccc(Br)cc2)C(=O)O1` showed a composite z-score of 0.0402.
`O=C1C[C@@H](O)[C@@H](O)[C@@H]2[C@@H]3C(=O)N(c4cccc(Oc5ccccc5)c4)C(=O)[C@@H]3CC[C@@H]12` gave a composite z-score of -0.0652.
With `COc1ccc([Si](C)(C)[C@@H]2[C@@H](CCO)O[C@]3(C(=O)N(Cc4ccc(NC(C)=O)cc4)c4ccccc43)[C@H]2C)cc1` the composite z-score was 0.16.
Work on `O=C1[C@H]2[C@H]3[C@H](O)[C@H](O)CC(=NO[C@@H]4O[C@H](CO)[C@@H](O)[C@H](O)[C@H]4O)[C@H]3CC[C@H]2C(=O)N1C1CCCCC1` yielded a composite z-score of -0.0046.
`COc1ccc(-c2ccc3c(n2)CCCN3CC(O)CN2CCCc3nc(C)c(C)cc32)cc1` (centres undefined) gave a composite z-score of 0.864.
Compound `O=C1CCCC2OC12C(O)CCc1ccccc1` (centres undefined) has a composite z-score of -0.541.
Work on `C[C@@H](c1ccccc1)N1C(=O)[C@H]2[C@H]3[C@H](O)[C@H](O)CC(=NNC(=O)OCc4ccccc4)[C@H]3CC[C@H]2C1=O` yielded a composite z-score of 0.107.
In the case of `COc1ccc(O[C@H]2C=C[C@@H](c3ccccc3)O[C@@H]2COC(=O)CCC(C)=NOCC[C@@H]2C=C[C@H](OC(C)=O)[C@@H](COC(C)=O)O2)cc1`, the composite z-score is reported as -0.0176.
For `COC(=O)C1=C(C)N(Cc2ccccc2)[C@]23O[C@](C(=O)OC)(C(=O)N2[C@@H]1c1ccccc1)[C@H]1CCOC(=O)[C@H]13`, the composite z-score was -0.0984.
With `Cn1c(=O)n2n(c1=O)[C@H]1[C@H](O)[C@@H]3O[C@@H]3C(=NOC[C@@H](O)COCc3ccco3)[C@H]1CC2` the composite z-score was 0.946.
Work on `C[C@@H]1CC[C@H]2C(=O)O[C@H](COc3ccc(C(C)(C)C)cc3)CN2[C@H]1c1ccc(Br)cc1` yielded a composite z-score of -0.279.
With `C=CC[C@]1(C(=O)NCc2ccccc2)N=C(c2ccc(OCCCO)cc2)O[C@H]1c1ccccc1` the composite z-score was 0.398.
Work on `COCCNC(=O)OCC1CCCC2(CC(OC(=O)NCCc3ccc(F)cc3)CC(CCC(=O)N[C@@H](C)C(=O)OC)O2)O1` (some centres undefined) yielded a composite z-score of 0.0547.
In the case of `CCOC(=O)CCN1C(=O)[C@H]2[C@H]3[C@H](O)[C@H](O)CC(=NOCc4ccccc4)[C@@H]3CC[C@H]2C1=O`, the composite z-score is reported as -0.094.
With `CCCNC(=O)OC[C@H]1O[C@H](CCON=CC[C@@H]2C=C[C@H](OC(C)=O)[C@@H](COC(C)=O)O2)C=C[C@@H]1Oc1ccc(OC)cc1` the composite z-score was -0.145.
Compound `O=C1[C@H]2[C@H]3[C@H](O)[C@H](O)CC(=NOC[C@@H](O)COCc4ccco4)[C@H]3CC[C@H]2C(=O)N1Cc1ccc2c(c1)OCO2` has a composite z-score of -0.147.
In the case of `COC(=O)CC=C[C@@H](C)[C@@H](C=NO[C@@H](C)c1cc(-c2c(C)cc(C)cc2C)no1)OC`, the composite z-score is reported as 0.0004.
Compound `C=C(/C(=C/C[C@@H](OC(=O)c1ccncc1)c1ccc(OCCO)cc1)c1cnc2ccccc2c1)C(C)C` has a composite z-score of -0.0199.
Work on `CC(=O)OC[C@H]1O[C@H](CC=NOC[C@@H](C)[C@H](OCc2ccccc2)C(C)C)C=C[C@@H]1OC(C)=O` yielded a composite z-score of -0.101.
